These results are taken from PubChem BioAssay (Tox21).

Assay [1] deals with Luciferin 4-monooxygenase (Photinus pyralis) (UniProt P08659). Description: qHTS assay to identify small molecule inhibitors of firefly luciferase (AID 1224835). Also: nearly all actives have a fitted effect of over 25% in size. Also: potency is read from the fitted curve at half-maximal effect. The procedure, abridged: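 Biochemical qHTS: compounds run as interplate titrations against purified firefly enzyme, with D-luciferin and ATP each at its KM concentration. Light output recorded by CCD imaging.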
Assay [2] in a line: qHTS assay to identify small molecule agonists of the constitutive androstane receptor (CAR) signaling pathway - cell viability counter screen (AID 1224836). Also: nearly all actives have a fitted effect of over 45% in size. Also: potency is read from the fitted curve at half-maximal effect. In a few lines: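 23 h treatment, 37 C, 5% CO2. Cell line: HepG2 stably expressing hCAR with a CYP2B6-2.2kb construct. Co-treatment: PK11195, 0.75 uM final. Read-out: CellTiter-Fluor fluorescence intensity.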
Assay [3] is described as follows: qHTS assay to identify small molecule antagonists of the constitutive androstane receptor (CAR) signaling pathway - cell viability counter screen (AID 1224837). Also: nearly all actives have a fitted effect of over 45% in size. Also: potency is read from the fitted curve at half-maximal effect. The procedure, abridged:
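HepG2 cells stably expressing hCAR and a CYP2B6-2.2kb reporter were plated and pre-incubated 4 hr at 37 C/5% CO2, then given compounds at 15 concentrations plus 50 nM CITCO (final). After 23 hr, viability was read by CellTiter-Fluor fluorescence.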
(In general: qHTS replaces the single test concentration by a dilution series.)

Assay [4] concerns the target Nuclear receptor subfamily 1 group I member 3 (Homo sapiens) (UniProt Q14994). Description: qHTS assay to identify small molecule antagonists of the constitutive androstane receptor (CAR) signaling pathway (AID 1224838). Also: nearly all actives have a fitted effect of over 40% in size. The procedure, abridged:
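HepG2 cells stably co-transfected with hCAR and a CYP2B6-2.2kb luciferase reporter were seeded 4 h before compound addition at 15 concentrations. Cells were stimulated with 50 nM CITCO (final) for 24 h at 37 C; luciferase luminescence was then read.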

For assay [5] the target is unchanged. The assay can be described thus: qHTS assay to identify small molecule agonists of the constitutive androstane receptor (CAR) signaling pathway (AID 1224839). Also: nearly all actives have a fitted effect of over 15% in size. Also: potency is read from the fitted curve at half-maximal effect.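 As to activation: HepG2 cells stably carrying human CAR and a CYP2B6 luciferase reporter.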 In a few lines: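 Compounds tested at 15 concentrations on HepG2 cells stably harbouring hCAR and CYP2B6-2.2kb reporter constructs, co-treated with PK11195 (0.75 uM final), 24 h at 37 C; luminescent reporter signal quantified.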

A short description of assay [6]: qHTS assay to identify small molecule antagonists of the estrogen related receptor signaling pathway with the pleiotropic PPARgamma coactivator (PGC) from Tox21 10K library - cell viability counter screen (AID 1224840; active = well fitted cell-killing curve with a large enough effect in the repeat runs, not every such curve was filed as active; also: nearly all actives have a fitted effect of over 40% in size). In a few lines:
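PGC/ERR cells were seeded at 2,000 cells/well and left 6 hours at 37 C/5% CO2 before pin-tool addition of compounds in DMSO. After 17.5 hours at 37 C, CellTiter-Fluor was added and fluorescence read 30 minutes later.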

Assay [7] concerns the target Thyrotropin receptor (Homo sapiens) (UniProt P16473). The assay can be described thus: qHTS assay to identify small molecule agonists of the thyroid stimulating hormone receptor (TSHR) signaling pathway (AID 1224843; calls by dose curve; also: nearly all actives have a fitted effect of over 45% in size). The procedure, abridged: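 TSHR-HEK293 cells in agonist mode, 30 min room-temperature step, then cAMP measured by competitive HTRF (cAMP-d2 with anti-cAMP cryptate) after 1 h at room temperature. Tested at 15 concentrations in triplicate.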

A short description of assay [8]: qHTS assay to identify small molecule agonists of the hypoxia (HIF-1) signaling pathway - cell viability counter screen (AID 1224844; calls by dose curve; also: nearly all actives have a fitted effect of over 50% in size). The procedure, abridged:
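HRE-bla ME-180 cells in medium with 0.5% dialyzed FBS were preincubated 5 hrs at 37C, exposed to compounds for 17 hrs, then viability was read as CellTiter-Glo luminescence after 30 min at room temperature, in the reporter wells.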

Assay [9] can be described thus: qHTS assay to identify small molecule agonists of H2AX (AID 1224845; active = well fitted activation curve with a large enough effect in the signal ratio in the repeat runs, not every such curve was filed as active; the % refers to the signal ratio). In a few lines: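 Wild-type CHO-K1 cells, plated overnight, exposed 3hr at 37C to 15 concentrations (0.76% DMSO final). Lysed, then HTRF anti-pH2AX (S139) cryptate and anti-H2AX-d2 antibodies, 24 hr room temperature; 665/620 nm emission read.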
The nature of assay [10]: qHTS assay to identify small molecule agonists of the hypoxia (HIF-1) signaling pathway (AID 1224846; active = well fitted activation curve with a large enough effect in the signal ratio in the repeat runs, not every such curve was filed as active; the % refers to the signal ratio). The procedure, abridged:
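HRE-bla ME-180 cells (beta-lactamase reporter under hypoxia response element) were plated at 2,000 cells/well in medium with 0.5% dialyzed FBS, rested 5 hrs, then given compounds in DMSO for 17 hrs at 37C, 5% CO2. Reporter induction was read with CCF4-AM FRET substrate.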

The nature of assay [11]: qHTS assay to identify small molecule agonists of H2AX - cell viability counter screen (AID 1224847; calls by dose curve; also: top concentration of the series differs between compounds; nearly all actives have a fitted effect of over 30% in size). The procedure, abridged:
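Compounds tested at 15 concentrations were incubated 3 hr at 37C with wild-type CHO-K1 cells; cellular ATP-based luminescence (CellTiter-Glo) indicated viability.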

A short description of assay [12]: qHTS RealTime-Glo MT Cell Viability Assay in HepG2 cells - 24 hour (AID 1224867). Also: nearly all actives have a fitted effect of over 50% in size. The procedure, abridged:
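Tox21 10K library screened in qHTS format on HepG2 cells carrying RealTime-Glo reagents. Compounds were added after a 5 h preincubation, and the luminescent signal from continuous culture was measured repeatedly during 40 h treatment.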

A short description of assay [13]: qHTS RealTime-Glo MT Cell Viability Assay in HEK293 cells - 32 hour (AID 1224868). Also: top concentration of the series differs between compounds; nearly all actives have a fitted effect of over 50% in size. The procedure, abridged: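 Luminescence generated by NanoLuc from substrate produced by living HEK293 cells served as the viability signal. Each value reflects the reading at its stated time point during continuous 40 h compound exposure at 37 C.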
A short description of assay [14]: A CellTox Green Cytotoxicity Assay to monitor cytotoxicity in HEK293 cells - 0 hour (AID 1224869). Also: nearly all actives have a fitted effect of over 50% in size. The procedure, abridged:
(§1)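 HEK293 cells premixed with CellTox Green dye were seeded at 600 cells/well and left 5 h at 37 C/5% CO2 before pin transfer of 23 nL compound in DMSO. Fluorescence from dye bound to dead-cell DNA was read during 40 h treatment.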

A short description of assay [15]: A CellTox Green Cytotoxicity Assay to monitor cytotoxicity in HEK293 cells - 40 hour (AID 1224871). Also: nearly all actives have a fitted effect of over 45% in size. In a few lines:
as §1

A short description of assay [16]: qHTS RealTime-Glo MT Cell Viability Assay in HepG2 cells - 40 hour (AID 1224870). Also: nearly all actives have a fitted effect of over 50% in size. In a few lines: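 HepG2 cells (600/well) mixed with RealTime-Glo MT reagent, settled 5 h at 37 C/5% CO2 before compound addition. Nonlytic NanoLuc luminescence from viable-cell prosubstrate reduction read repeatedly during 40 h treatment at 37 C.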
Assay [17] can be described thus: qHTS assay to identify small molecule antagonists of the estrogen related receptor signaling pathway with the pleiotropic PPARgamma coactivator (PGC) from Tox21 10K library (AID 1224841; call rule not given here). The procedure, abridged:
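PGC/ERR reporter cells were seeded at 2,000 cells/well and held 6 hours at 37 C/5% CO2 before pin-tool addition of compounds in DMSO. After 18 hours at 37 C, One-Glo was added and luminescence read after 30 minutes at room temperature.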

The nature of assay [18]: qHTS assay to identify small molecule agonists of the estrogen related receptor signaling pathway with the pleiotropic PPARgamma coactivator (PGC) from Tox21 10K library (AID 1224842). Also: nearly all actives have a fitted effect of over 15% in size. In a few lines:
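PGC/ERR reporter cell line, 2,000 cells per well, incubated 6 h at 37 C before 23 nL compound in DMSO was added. After 18 h at 37 C, One-Glo luminescence read following 30 min at room temperature.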

A short description of assay [19]: qHTS assay to identify small molecule antagonists of the estrogen related receptor (ERR) signaling pathway from Tox21 library (AID 1224848). Also: nearly all actives have a fitted effect of over 50% in size. Also: potency is read from the fitted curve at half-maximal effect. In a few lines: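 ERR reporter cell line (from NTP) seeded 2,000 cells/well, rested 6 h at 37 C/5% CO2, then pin-dosed with compounds in DMSO. After 18 h at 37 C, ONE-Glo added; luminescence read after 30 min at room temperature.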

A short description of assay [20]: qHTS assay to identify small molecule agonists of the estrogen related receptor (ERR) signaling pathway from Tox21 library (AID 1224849; calls by dose curve; also: nearly all actives have a fitted effect of over 15% in size). The following applies: ERR reporter cell line, ONE-Glo luciferase, 18 h; at 92.4 µM (top of the series) unless noted. In a few lines: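 ERR reporter cell line (NTP) seeded, rested 6 h at 37 C/5% CO2, then pinned with Tox21 compounds in DMSO. After 18 h at 37 C, ONE-Glo luciferase luminescence was read following 30 min at room temperature.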

SMILES strings stand for the structures. Unmarked numbers belong to inactive results. Records with an inconclusive call do not appear. Calls of active or inactive are those of the source. Unless noted, calls follow the shape of the dose curve; as a rule, active = well fitted curve in the direction sought with a large enough effect in the repeat runs; inconclusive = weak or mixed curves; inactive = no such curve, though single readings can be large; an effect the other way counts as inactive or inconclusive.
% is scaled to controls: 0 for no effect and ±100 for the full control effect.

Sequence of Luciferin 4-monooxygenase (Photinus pyralis) (P08659 whole entry, looked up): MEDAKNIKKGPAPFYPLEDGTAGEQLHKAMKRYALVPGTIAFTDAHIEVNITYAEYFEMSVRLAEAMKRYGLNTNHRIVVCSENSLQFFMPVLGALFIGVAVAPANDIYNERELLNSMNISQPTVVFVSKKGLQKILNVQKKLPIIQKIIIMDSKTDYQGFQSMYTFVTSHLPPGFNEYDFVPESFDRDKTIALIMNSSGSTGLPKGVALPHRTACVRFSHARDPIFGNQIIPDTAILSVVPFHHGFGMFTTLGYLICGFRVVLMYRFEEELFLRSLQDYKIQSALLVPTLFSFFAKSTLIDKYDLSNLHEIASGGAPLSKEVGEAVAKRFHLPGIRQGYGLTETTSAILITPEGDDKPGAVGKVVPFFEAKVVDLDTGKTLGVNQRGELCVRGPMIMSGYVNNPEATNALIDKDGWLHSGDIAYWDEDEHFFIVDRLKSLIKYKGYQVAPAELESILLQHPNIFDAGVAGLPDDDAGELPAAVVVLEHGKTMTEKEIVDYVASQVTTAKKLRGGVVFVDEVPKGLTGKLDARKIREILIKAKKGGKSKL
Sequence of Thyrotropin receptor (Homo sapiens) (P16473 whole entry, looked up): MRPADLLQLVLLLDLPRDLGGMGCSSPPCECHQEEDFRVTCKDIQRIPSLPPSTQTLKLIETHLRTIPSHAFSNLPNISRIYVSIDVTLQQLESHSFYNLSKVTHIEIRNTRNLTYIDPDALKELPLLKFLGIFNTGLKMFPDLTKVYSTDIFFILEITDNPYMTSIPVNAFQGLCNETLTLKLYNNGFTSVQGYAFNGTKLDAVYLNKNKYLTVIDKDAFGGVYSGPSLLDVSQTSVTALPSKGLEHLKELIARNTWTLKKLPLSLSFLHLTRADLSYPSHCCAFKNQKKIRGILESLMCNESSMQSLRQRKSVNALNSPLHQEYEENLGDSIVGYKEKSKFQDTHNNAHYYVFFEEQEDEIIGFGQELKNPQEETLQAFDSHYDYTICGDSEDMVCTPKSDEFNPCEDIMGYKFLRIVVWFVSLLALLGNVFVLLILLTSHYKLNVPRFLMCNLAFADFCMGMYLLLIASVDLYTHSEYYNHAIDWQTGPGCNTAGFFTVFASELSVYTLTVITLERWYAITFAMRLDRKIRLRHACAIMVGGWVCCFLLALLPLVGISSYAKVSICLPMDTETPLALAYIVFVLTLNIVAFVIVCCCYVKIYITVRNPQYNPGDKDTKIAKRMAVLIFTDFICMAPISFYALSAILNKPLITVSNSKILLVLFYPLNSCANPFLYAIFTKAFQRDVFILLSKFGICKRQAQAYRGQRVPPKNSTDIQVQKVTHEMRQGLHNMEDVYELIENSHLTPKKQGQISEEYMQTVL
Sequence of Nuclear receptor subfamily 1 group I member 3 (Homo sapiens) (Q14994 whole entry, looked up): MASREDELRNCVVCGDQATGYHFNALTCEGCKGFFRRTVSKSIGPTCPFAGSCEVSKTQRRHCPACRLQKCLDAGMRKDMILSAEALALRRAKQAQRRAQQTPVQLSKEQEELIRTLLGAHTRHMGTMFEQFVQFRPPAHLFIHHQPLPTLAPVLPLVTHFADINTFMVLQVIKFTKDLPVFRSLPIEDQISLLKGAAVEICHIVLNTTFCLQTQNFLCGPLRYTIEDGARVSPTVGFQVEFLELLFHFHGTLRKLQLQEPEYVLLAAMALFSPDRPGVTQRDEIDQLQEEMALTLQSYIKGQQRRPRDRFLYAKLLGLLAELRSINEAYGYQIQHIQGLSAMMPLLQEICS

Take `CC(=O)NCCCCCC(=O)O`: the Potency entry in assay [1], in assay [2], in [3], in assay [5], in [7] and in [11] was “inactive” each time. Further, the Potency result in [13] and in assay [15] was “inactive” in each case. Besides, the outcome in assay [4], in assay [6], in [8], in assay [9], in assay [10] and in [12] was inactive. The compound was classed as inactive in [14].
Consider `C=C(C)C(=O)OCCN(CC)CC`, for which the Potency entry in [1], in assay [2], in assay [3], in assay [5], in [7] and in assay [13] was “inactive” in each case. In addition, the Potency result in assay [15] was “inactive”. For the same compound, the outcome in [4], in assay [6], in assay [8], in [9], in assay [10] and in [12] was inactive. The compound was called inactive in [14] and in assay [16].
With `O=C1CC(c2ccc(Cl)cc2)CC(=O)N1`, the Potency result in [1], in assay [2], in assay [3], in assay [5], in assay [7] and in assay [11] was “inactive” throughout. Also, the Potency result in assay [13] and in assay [15] was “inactive” each time. The compound was classed as inactive in assay [4], in assay [6], in assay [8], in assay [9], in assay [10] and in [12]. Moreover, the call in assay [14] and in assay [16] was inactive.
On to `CC(=C(CCOC(=O)C(C)C)SSC(CCOC(=O)C(C)C)=C(C)N(C=O)Cc1cnc(C)nc1N)N(C=O)Cc1cnc(C)nc1N`, for which the Potency entry in [1], in [2], in [3], in assay [17], in [7] and in assay [19] was “inactive” in each case. For the same compound, the Potency result in [13] and in assay [15] was “inactive” in each case. The compound was classed as inactive in assay [4], in assay [6], in [18], in assay [8], in assay [9] and in assay [10]. In addition, the outcome in [16] was inactive. For the same compound, the activity change, positive = activation in [20] is 0.537% [at 42.5 µM].
For `CCCCNc1ccc(C(=O)OCCN(C)C)cc1`, the Potency entry in assay [1], in [2], in assay [3], in [7], in assay [11] and in [13] was “inactive” throughout. Besides, in assay [15], the Potency entry is “inactive”. For the same compound, the result in [4], in assay [6], in [9], in [12], in assay [14] and in [16] was inactive.
Turning to `COc1ccc2c(c1OC)C(=O)O[C@@H]2[C@H]1c2c(cc3c(c2OC)OCO3)CCN1C`, the Potency entry in [1], in assay [17], in [7], in [11], in assay [19] and in assay [15] was “inactive” throughout. The figures for the Potency in assay [2] and in assay [3] were 8.41 µM (active) and 10.6 µM (active), respectively. Besides, the compound was classed as inactive in assay [4], in assay [18], in [8], in assay [9], in assay [12] and in assay [14]. The result in assay [16] was inactive. Further, the activity change, positive = activation in assay [20] is -16% [at 42.5 µM].
For the compound `COc1cc(N)ccc1C`, the Potency result in assay [1], in assay [2], in assay [3], in assay [7], in assay [11] and in assay [13] was “inactive” throughout. Besides, the Potency result in assay [15] is “inactive”. Moreover, the result in assay [4], in [6], in assay [18], in assay [8], in assay [9] and in [10] was inactive. Also, the compound was classed as inactive in assay [12], in assay [14] and in [16]. Further, the Potency in assay [19] was 27 µM (active). Moreover, the activity change, positive = activation in assay [20] was -31.2%.
Turning to `CC(C)(C)OC(=O)c1ccc(O)cc1`, the Potency is 39.9 µM (active) in [1] and 24.3 µM (active) in [5]. In addition, the Potency result in assay [2], in [3], in assay [17], in assay [7], in assay [11] and in assay [19] was “inactive” each time. For the same compound, the Potency entry in [13] and in assay [15] was “inactive” throughout. Moreover, the result in assay [6], in [18], in assay [8], in assay [9], in [10] and in assay [12] was inactive. The compound was called inactive in assay [14] and in [16].
